Inhibition data for twelve compounds are collected here from PubChem BioAssay AID2061166 (Soto Lab, Mitchell Center for Alzheimers Disease and …, 2025).

The structures appear in SMILES notation. Calls of active or inactive are those of the source.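 The calls were made as follows: active = mean tau seeding fluorescence area under 1% of vehicle, meaning inhibition above a set limit; inactive = the rest.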

The target in the test is Microtubule-associated protein tau (Homo sapiens) (UniProt P10636). The test can be described thus: inhibitors of seeded tau aggregation, primary screen, biochemical, seed amplification, ThT fluorescence (AID 2061166). Conditions: Recombinant tau seeded by AD brain, ThT fluorescence AUC; at 100 µM; active compounds read high.
Sequence of Microtubule-associated protein tau (Homo sapiens) (P10636 whole entry, looked up): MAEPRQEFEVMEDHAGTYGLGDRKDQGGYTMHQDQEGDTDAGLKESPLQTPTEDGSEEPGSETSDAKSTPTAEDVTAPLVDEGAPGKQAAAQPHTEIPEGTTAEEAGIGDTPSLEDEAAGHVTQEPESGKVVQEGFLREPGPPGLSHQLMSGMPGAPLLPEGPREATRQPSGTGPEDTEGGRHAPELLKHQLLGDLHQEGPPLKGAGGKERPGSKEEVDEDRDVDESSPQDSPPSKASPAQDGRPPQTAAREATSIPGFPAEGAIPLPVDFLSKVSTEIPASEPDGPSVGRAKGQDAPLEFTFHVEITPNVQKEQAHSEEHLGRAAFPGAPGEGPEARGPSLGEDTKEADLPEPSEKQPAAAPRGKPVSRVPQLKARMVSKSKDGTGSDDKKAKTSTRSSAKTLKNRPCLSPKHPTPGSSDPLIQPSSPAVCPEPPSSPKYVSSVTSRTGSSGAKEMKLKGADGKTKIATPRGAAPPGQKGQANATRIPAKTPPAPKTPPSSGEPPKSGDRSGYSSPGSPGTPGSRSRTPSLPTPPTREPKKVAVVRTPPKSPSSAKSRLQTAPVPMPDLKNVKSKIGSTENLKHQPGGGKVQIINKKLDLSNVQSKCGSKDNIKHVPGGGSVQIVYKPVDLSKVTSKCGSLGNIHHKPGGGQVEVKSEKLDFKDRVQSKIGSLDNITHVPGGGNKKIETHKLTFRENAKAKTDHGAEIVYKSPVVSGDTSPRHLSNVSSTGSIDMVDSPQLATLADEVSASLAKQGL
For `Cc1cccc(C(C)c2cnc[nH]2)c1C` (configuration not stated), the inhibition is 17.4% (inactive).

As for `Cn1c(CCCC(=O)O)nc2cc(N(CCCl)CCCl)ccc21`, the inhibition was 48% (inactive).

Consider `CNC(=O)Oc1cccc2ccccc12`, for which the inhibition was 63.7% (inactive).

With `c1cncc(C2=NCCC2)c1`, the inhibition is 32.6% (inactive).

As for `Cn1cc(C2=C(c3cn(C4CCN(Cc5ccccn5)CC4)c4ccccc34)C(=O)NC2=O)c2ccccc21`, the inhibition was 18.6% (inactive).

For `O=C(CS(=O)C(c1ccccc1)c1ccccc1)NO` (configuration not stated), the inhibition is 7.82% (inactive).

For the compound `COc1ccc(C(=O)O)cc1OC`, the inhibition is 11.4% (inactive).

Turning to `COc1ccc2c3c([nH]c2c1)C(C)=NCC3`, the inhibition is 11.8% (inactive).

Turning to `O=C1C=C2C=CC3CC2(O1)C1CCCCN31` (configuration not stated), the inhibition is 17% (inactive).

Consider `COc1ccc(C(CN(C)C)C2(O)CCCCC2)cc1` (configuration not stated), for which the inhibition is 40.8% (inactive).

On to `O=c1c2ccccc2[se]n1-c1ccccc1`, for which the inhibition is 51.6% (inactive).

Regarding `COc1ccc2c(c1)[nH]c1c(C)nccc12`, the inhibition was 35.5% (inactive).

A word on the inhibition: it is the share of the control response that was lost under treatment.
